Results reported in PubChem BioAssay AID686979 (National Center for Advancing Translational Sciences (NCATS), 2013).
Screen size: about 420,000 compounds; about 50,000 (12%) were called active. Roughly 26% stayed inconclusive and do not appear here. Calls come from the whole dose curve; as a rule, active = well fitted inhibition curve with a large enough effect; inconclusive = small, poorly fitted or top-dose-only effect; inactive = flat fitted curve, though single readings scatter. Many of the other results were omitted from the sample, so actives are more common in it than they were.

Test: qHTS for Inhibitors of human tyrosyl-DNA phosphodiesterase 1 (TDP1): qHTS in cells in presence of CPT; note: nearly all actives have a fitted effect of over 55% in size
Settings: chicken DT40 Tdp1-/-;hTDP1 cells + 20 nM CPT, ATP luminescence, 48 h; series mostly up to 46.2 µM; activity change, negative = growth inhibition: at the top concentration
Method in brief: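 Chicken DT40 Tdp1-/- cells complemented with human TDP1, 400 cells/well, exposed to compounds plus 20 nM camptothecin for at least 48 h at 37 C; viability read as ATP content by CellTiter-Glo luminescence.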
% is set by controls: 0 for no effect and ±100 for the full control effect; potency is the fitted concentration of half-maximal effect.

Compound | activity change, negative = growth inhibition | Potency
O=C(O)C(F)(F)C(NCc1ccccc1)c1ccccc1 (stereo not drawn) | -10.3% (inactive) | –
Cc1ccc(N(C)C(=O)C2CCN(S(=O)(=O)c3ccc4c(c3)CCCN4C(=O)C3CCC3)CC2)cc1 | – | 23.1 µM (active)
COc1ccc(OC)c(CN2CCN(C(=O)CNC(=O)c3cc(C)cc(C)c3)CC2)c1 | -27.7% (inactive) | –
COc1ccc(C(=O)Nc2ccc(C(=O)NCC3CCCO3)cc2)c(OC)c1OC (stereo not drawn) | 0.208% (inactive) | –
COc1ccc(NC(=O)CCC(=O)Nc2cc(OC)c(NC(=O)c3ccco3)cc2OC)c(OC)c1 | -26.9% (inactive) | –
CN(C)CCCN(C(=O)c1ccc(S(=O)(=O)N2CCCCCC2)cc1)c1nc2ccc(Br)cc2s1 | – | 11.6 µM (active)
COC(=O)c1ccccc1NC(=O)C1CCN(S(=O)(=O)c2cc(OC)ccc2OC)CC1 | – | 23.1 µM (active)
NCCCNC(=S)NCCCN(Cc1ccc(Cl)cc1)c1ccc(Br)cn1 | – | 15.8 µM (active)
COc1cccc(NC(=O)CN2CCN(c3nc(-c4cccc(OC)c4)cs3)CC2)c1 | -27.1% (inactive) | –
COc1ccc(/C(=N\O)c2nccc3cc(OC)c(OC)cc23)cc1OC | -17.8% (inactive) | –
N#Cc1cccc(-c2nc3cnc(N4CCNCC4)nc3n(C3CC3)c2=O)c1 | – | 5.17 µM (active)
CSc1ccc(/C=N/N2CCN(Cc3ccccc3Cl)CC2)cc1 | -24.1% (inactive) | –
O=C1c2ccccc2C(=O)N1CCCCCCN1C(=O)c2ccccc2C1=O | -18% (inactive) | –
COc1ccc(NC(=O)CC(NC(C)c2ccccc2)C(=O)O)cc1 (stereo not drawn) | 7.18% (inactive) | –
CCOC(=O)CNC(=O)c1cc2c(=O)n3cccc(C)c3nc2s1 | -15.6% (inactive) | –
COc1cc(Cl)c(NC(=O)C(NS(=O)(=O)c2cccs2)C(C)C)c(OC)c1 (stereo not drawn) | -25.9% (inactive) | –
O=C(OCC(=O)N1CCCCC1)c1ccc(OC(F)(F)F)cc1 | -5.48% (inactive) | –
C=C(C)C(=O)O[C@H]1C/C(C)=C\C(=O)/C=C(\C)[C@H](O)[C@@H]2OC(=O)C(=C)[C@@H]21 | – | 0.58 µM (active)
COc1ccccc1CNC(=O)CNC(=O)c1cn(-c2ccccc2OC)c(=O)c2ccccc12 | 3.6% (inactive) | –
COCCCNCC(=O)Nc1sc(C)c(C)c1C(=O)OC | -13.3% (inactive) | –
Cc1csc(NC(=O)CSc2nc(=O)cc(N)n2-c2ccc(F)cc2)n1 | 1.68% (inactive) | –
O=C(COc1ccccc1)OCc1cc(=O)n2nc(-c3cccs3)sc2n1 | -2.16% (inactive) | –
CCOc1cc(/C=C2/N=C(c3ccc(C(C)(C)C)cc3)OC2=O)cc(Cl)c1OS(C)(=O)=O | – | 18.4 µM (active)
CN(c1ccccc1)S(=O)(=O)c1ccc(C(=O)NCCc2ccccc2)cc1 | -22% (inactive) | –

Compound | activity change, negative = growth inhibition | Potency
COc1ccc(C(C)NC(=O)C2CCCC2)cc1 (stereo not drawn) | 28% (inactive) | –
COc1ccc(NC(=O)C2CCC(CNS(=O)(=O)c3csc(C(N)=O)c3)CC2)cc1OC (stereo not drawn) | -4.23% (inactive) | –
CCN(CC)C(=O)CSc1nc2ccccc2n1CC(=O)N1CCN(c2ccccc2OC)CC1 | -26.7% (inactive) | –
CCOc1ccccc1C(=O)Nc1ccc2c(c1)N(C)C(=O)c1ccccc1S2 | – | 4.61 µM (active)
CC(C)(C)c1ccc(S(=O)(=O)NC(=O)C2(C)CCN2C(=O)CC2CC2)cc1 (stereo not drawn) | -15.6% (inactive) | –
Cc1c(OC(C)C(=O)N[C@@H](Cc2ccccc2)C(=O)O)ccc2c3c(c(=O)oc12)CCCC3 (stereo partly drawn) | 2.76% (inactive) | –
NC(=O)C1(N2CCCC2)CCN(Cc2ccccc2)CC1 | -5.42% (inactive) | –
COc1ccc(C(=O)NC(Cc2ccc(OC(=O)c3ccc(OC)cc3)cc2)C(=O)O)cc1 (stereo not drawn) | -1.18% (inactive) | –
COc1ccc(OCC(=O)N2CCOCC2)cc1 | -13.8% (inactive) | –
Cc1csc(NC(=O)NC2(C(F)(F)F)Oc3ccccc3O2)n1 | – | 20.6 µM (active)
O=C(NC1CCCC1)C(c1c(F)cccc1Cl)N(C(=O)c1csnn1)C1CC1 (stereo not drawn) | -3.21% (inactive) | –
CCCCNC(=O)N(O)C1N(/N=C/c2ccc(N(C)C)cc2)C(=S)SC1(C)C (stereo not drawn) | 9.36% (inactive) | –
Cc1ccccc1OCCSc1nc2ccc(NC(=O)c3ccco3)cc2s1 | – | 20.6 µM (active)
CCc1ccc2[nH]c(=O)c(Cc3ccccc3)c(O)c2c1 | -29.7% (inactive) | –
O=C1/C(=C/c2ccc3c(c2)OCO3)CCC/C1=C\c1ccc2c(c1)OCO2 | -23.1% (inactive) | –
CCCCN(CCCC)CCNC(=O)CN1C(=O)COc2ccc(S(=O)(=O)N3CCOCC3)cc21 | -27.9% (inactive) | –
CCCC(=O)Nc1nc2ccc(NC(=O)c3cccnc3)cc2s1 | – | 9.2 µM (active)
CN1c2ccc([N+](=O)[O-])cc2C(C)(C)C12C=Cc1cc(C(=O)O)ccc1O2 (stereo not drawn) | 1.71% (inactive) | –
NS(=O)(=O)c1ccc(NC2=CC(c3ccc(F)cc3)N(c3ccc(S(N)(=O)=O)cc3)C2=O)cc1 (stereo not drawn) | -11.3% (inactive) | –
O=S(=O)(Nc1ccc2ccccc2c1)N1CCCCC1 | -17% (inactive) | –
O=C1C(=O)N(CCCN2CCOCC2)C(c2ccc([N+](=O)[O-])cc2)/C1=C(\O)c1ccc2c(c1)OCCO2 (stereo not drawn) | -2.39% (inactive) | –
CCOc1ccc(C(=O)Nc2c3c(nn2-c2ccccc2)CS(=O)(=O)C3)cc1 | -2.2% (inactive) | –
COc1ccc(Cn2ccn(Cc3cccc(OC)c3)c(=O)c2=O)cc1 | -27% (inactive) | –
CC(O)CN(Cc1ccc(Cl)cc1)CC(C)O (stereo not drawn) | 1.11% (inactive) | –
